# In all, about 220,000 compounds went through this assay and about 2,000 (0.91%) were called active. Not shown: some 2% with an inconclusive outcome. No stated cut-off is given here; in the data, inconclusive means inhibition above about 80% without an active follow-up result; inactive means below that; test concentration not stated here. Only a sample is shown. Measured potencies and affinities stand elsewhere.
# Experiment: M. tuberculosis H37Rv growth inhibitors, H37Rv strain (AID 1626);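 further: bacteria incubated seven days before Alamar blue readout; 0% = bacteria only wells and 100% = bacteria with antibiotic wells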
# Details: active compounds read high, concentration not given here
row,SMILES,inhibition
1,CC(C)CNC(=O)c1c(N)n(/N=C/c2ccccn2)c2nc3ccccc3nc12,-5.94% (inactive)
2,CCC(C)NC(=O)c1c(N)n(/N=C/c2cccnc2)c2nc3ccccc3nc12 (stereo not given),7.17% (inactive)
3,Cc1ccc(CSCc2ccc(C(=O)NCC3CCCO3)o2)cc1 (stereo not given),6.03% (inactive)
4,CCOC(=O)c1ccc(NC(=S)N2CCN(c3ccc(N4CCOCC4)nn3)CC2)cc1,4.49% (inactive)
5,CC(C)C(NC(=O)c1ccccc1)C(=O)NC1=NCCS1 (stereo not given),-2.59% (inactive)
6,CCc1nnc(NC(=O)c2cc(-c3ccccc3)nn2-c2ccccc2)s1,19.3% (inactive)
7,O=C(Nc1nc2ccccc2s1)c1cc(-c2ccccc2)nn1-c1ccccc1,-3.23% (inactive)
8,CC(OC(=O)CCC(=O)c1cccs1)C(=O)Nc1ccc(Cl)cn1 (stereo not given),2.41% (inactive)
9,Fc1ccc(-c2cc3nc(-c4ccccc4)cc(N4CCOCC4)n3n2)cc1,1.89% (inactive)
10,OC1CCN(c2cc(-c3ccccc3)nc3cc(-c4ccc(F)cc4)nn23)CC1,5.18% (inactive)
11,O=C(O)C(Oc1ccc2c3c(c(=O)oc2c1)CCC3)c1ccccc1 (stereo not given),-10.3% (inactive)
12,Cc1nnc(SCC(=O)Nc2ncc(S(=O)(=O)c3ccc([N+](=O)[O-])cc3)s2)s1,-0.12% (inactive)
13,Cc1ccc(Nc2nnc(SCC(=O)Nc3ncc(S(=O)(=O)c4ccc([N+](=O)[O-])cc4)s3)s2)cc1,0% (inactive)
14,COc1ccc(OCC(O)CNC(=O)Nc2cc(C)cc(C)c2)cc1 (stereo not given),-16.7% (inactive)
15,CCOC(=O)C(Cc1ccccc1)C(=O)Nc1ccc(NC(=O)C(Cc2ccccc2)C(=O)OCC)cc1 (stereo not given),3.39% (inactive)
16,CCOC(=O)C(Cc1ccccc1)C(=O)Nc1ccccc1C (stereo not given),-5.73% (inactive)
17,COC(=O)c1cn(NC(=O)Cc2cccc(OC)c2)c(=O)c2ccccc12,3.66% (inactive)
18,CC1CCN(S(=O)(=O)N2CCC(C(=O)NCc3cccs3)CC2)CC1,-4.64% (inactive)
19,Cc1cc(C(=O)COc2ncnc3sccc23)c(C)n1C,-3.73% (inactive)
20,Cc1noc(-c2ccccc2OC(=O)c2ccccc2)n1,1.9% (inactive)
21,COC(=O)c1cc(Sc2c(Cl)cccc2Cl)ccn1,34% (inactive)
22,COC(=O)c1ncccc1SC,-0.23% (inactive)
23,S=C(NCc1ccco1)Nc1ccc(Br)cc1Cl,4.87% (inactive)

row,SMILES,inhibition
1,O=c1cc(-c2ccccc2)c2ccccc2[nH]1,-8.75% (inactive)
2,O=C(c1c[nH]cc1-c1ccccc1)c1cccc2ccccc12,-3.22% (inactive)
3,COc1ccc(C(CC(=O)Nc2ccccc2OC)n2cccc2)cc1 (stereo not given),3.19% (inactive)
4,CCOC(=O)N1CCN(C(=O)CN(c2ccc(OC)cc2)S(C)(=O)=O)CC1,-8.65% (inactive)
5,CCn1c(=O)c(C(=O)NC(C)C)c(O)c2ccccc21,0.51% (inactive)
6,O=S(=O)(Nc1ccccc1)c1ccc(-c2csnn2)cc1,8.85% (inactive)
7,CCN(CC)C(=O)CN(c1cc(Cl)ccc1OC)S(=O)(=O)c1ccc(C)c([N+](=O)[O-])c1,4.94% (inactive)
8,O=C(NCc1nnc2c3ccccc3c(-c3ccccc3)nn12)c1ccccc1Cl,17.6% (inactive)
9,O=C(COc1ccc(Cl)cc1)NCc1nnc2c3ccccc3c(-c3ccccc3)nn12,32.3% (inactive)
10,CCn1nc(C(=O)NCCc2ccc(S(N)(=O)=O)cc2)c2ccccc2c1=O,-2.56% (inactive)
11,COc1cc(OC)c2c(-c3ccccc3)cc(=O)oc2c1C(CCN1CCN(c2ccccc2)CC1)c1ccc(N(C)C)cc1 (stereo not given),13.6% (inactive)
12,COc1ccc(C(CCN2CCN(c3ccccc3)CC2)c2c(OC)cc(OC)c3c(-c4ccccc4)cc(=O)oc23)cc1 (stereo not given),6.72% (inactive)
13,COc1ccc(C(CCN2CCCC2)c2c(OC)cc(OC)c3c(-c4ccccc4)cc(=O)oc23)cc1 (stereo not given),64.5% (inactive)
14,COc1cc(C(CCN2CCCCC2)c2c(OC)cc(OC)c3c(-c4ccccc4)cc(=O)oc23)cc(OC)c1OC (stereo not given),10.2% (inactive)
15,CC(C)CCn1nnnc1C(C(C)C)N1CCC(C(N)=O)CC1 (stereo not given),-6.25% (inactive)
16,CC(/C=C/c1ccco1)=N\NC(=O)c1cc(C)[nH]n1,-12% (inactive)
17,O=C(Nc1ccccc1O)c1cc(S(=O)(=O)N2CCOCC2)ccc1Cl,6.89% (inactive)
18,NNc1nc(-c2ccccc2)cs1,4.39% (inactive)
19,Fc1ccc(/C=C\c2nccc3c2[nH]c2ccccc23)cc1,8.94% (inactive)
20,Cc1ccc(/C=C\c2nccc3c2[nH]c2ccccc23)cc1,42.1% (inactive)
21,Cc1ccc(/C=N/NC(=O)Cn2nnc(N)n2)cc1,-5.78% (inactive)
22,CCC(C)[C@H](NC(=O)NCCC1=CCCCC1)C(=O)OC (stereo not given in full),-7.06% (inactive)
23,O=C(CSc1ncccn1)N/N=C/c1ccc(OC2CSC2)cc1,0.1% (inactive)

row,SMILES,inhibition
1,CCc1ccc(-c2nn(-c3cc(Cl)ccc3[N+](=O)[O-])c(=O)c3ccccc23)cc1,3.9% (inactive)
2,CC(C)=C1SC(N2CCOCC2)=NC1=O,-2.58% (inactive)
3,Cc1c(C(=O)O)cccc1N1C(=O)Nc2ccccc2N1O,5.34% (inactive)
4,c1ccc(-c2nc(CSc3nnc(-c4cccs4)o3)cs2)cc1,2.37% (inactive)
5,Clc1ccc(-c2nnc(CSc3nnc(-c4cccs4)o3)o2)cc1,12.5% (inactive)
6,c1ccc(-c2nnc(CSc3nnc(-c4cccs4)o3)o2)cc1,39.4% (inactive)
7,Cc1ccc(Nc2nc(CSc3n[nH]c(N)n3)cs2)cc1,9.31% (inactive)
8,O=C(Nc1nc(-c2cccc3ccccc23)cs1)c1ccc2c(c1)S(=O)(=O)c1ccccc1C2=O,4.24% (inactive)
9,Cc1cccc(NC(=S)N(Cc2cccs2)Cc2cc3cc(C)ccc3[nH]c2=O)c1,8.62% (inactive)
10,CC(=O)O/C(=C\c1cn(C(C)=O)c2ccccc12)C(=O)O,7.86% (inactive)
11,COc1cc(-c2nnc(SCC(=O)c3ccccc3)o2)cc(OC)c1OC,-0.24% (inactive)
12,CCOC(=O)CSc1nnc(-c2cccnc2)o1,-8.92% (inactive)
13,COc1cc(OC)cc(-c2nnc(SCC(=O)N3CCCCC3)o2)c1,13.8% (inactive)
14,CCOC(=O)N1CCN(C(=O)CSc2nnc(Cc3ccccc3)o2)CC1,3.59% (inactive)
15,CCOC(=O)CSc1nnc(-c2ccccc2)o1,27.1% (inactive)
16,O=C(CSc1nnc(COc2ccccc2)o1)N1CCN(c2ccccc2)CC1,7.79% (inactive)
17,CCCCN(CCCC)C(=O)CSc1nnc(-c2cc(OC)c(OC)c(OC)c2)o1,5.31% (inactive)
18,COc1cc(OC)cc(-c2nnc(SCC(=O)N3CCCC3)o2)c1,14.8% (inactive)
19,Cc1ccc(C)n1-c1c(C(=O)NN)cnn1-c1ccccc1,-0.22% (inactive)
20,C=CCn1c(-c2cccnc2)n[nH]c1=S,4.66% (inactive)
21,O=C1CCC/C(=N\NC(=O)COc2ccc(Cl)cc2)C1,-2.69% (inactive)
22,O=C(Cn1cnc2ccccc2c1=O)Nc1ccccc1N1CCOCC1,2.06% (inactive)
23,CN1CCN(c2ccccc2NC(=O)c2cc(Br)ccc2Cl)CC1,12.3% (inactive)

row,SMILES,inhibition
1,COC(=O)C(Cc1ccccc1)NC(=S)NC(=O)c1ccccc1 (stereo not given),3.22% (inactive)
2,CCOC(=O)c1c(C)[nH]c(C)c1C(=O)CSc1nnc(-c2cc(OC)c(OC)c(OC)c2)o1,-2.95% (inactive)
3,COc1cc(-c2nnc(SCC(=O)N3CCCC3)o2)cc(OC)c1OC,-3.99% (inactive)
4,COc1ccc(N2CCC(CNC(=O)Nc3cccc(OC)c3)C2)cc1 (stereo not given),8.56% (inactive)
5,COc1ccc(NC(=S)N2C3CCC2CC(NC(=O)NC24CC5CC(CC(C5)C2)C4)C3)c(OC)c1 (stereo not given),40.3% (inactive)
6,CCOCC(=O)Nc1ccc([N+](=O)[O-])cc1C,4.52% (inactive)
7,COc1ccc(CC2(CO)CCN(Cc3cc4ccccc4o3)CC2)cc1,5.84% (inactive)
8,CC(Sc1ccccc1)C(=O)NN=C1CCCC1 (stereo not given),-0.55% (inactive)
9,CC1CCc2nc(NC(=O)CN3CCN(Cc4ccc5c(c4)OCO5)CC3)sc2C1 (stereo not given),64.4% (inactive)
10,CC1CCc2nc(NC(=O)CN3CCN(c4ccc(F)cc4)CC3)sc2C1 (stereo not given),18.4% (inactive)
11,CC1CCc2nc(NC(=O)CN3CCOCC3)sc2C1 (stereo not given),23.3% (inactive)
12,COc1ccc(N2CCN(CC(=O)Nc3nnc(-c4ccccc4)s3)CC2)cc1,73.3% (inactive)
13,O=C(O)c1ccccc1NC(=S)NC(=O)c1sc2ccccc2c1Cl,-3.63% (inactive)
14,CCOC(=O)C(C)Sc1nc(=O)n2ccccc2n1 (stereo not given),-0.38% (inactive)
15,Clc1cccc(Cl)c1CSc1nnc(CN2CCOCC2)n1-c1ccccc1,-7.41% (inactive)
16,O=C(O)CCC(=O)Nc1ccc(Br)cc1C(=O)c1ccc(Cl)cc1,-5.88% (inactive)
17,COc1ccccc1COCC(O)CN(Cc1ccco1)Cc1ccccc1O (stereo not given),11.4% (inactive)
18,COc1ccc(/C=C/C(=O)C(C)(C)C)cc1OC,7.04% (inactive)
19,COc1ccc(/C=C/C(=O)O)cc1OC,-4.92% (inactive)
20,CCOC(=O)c1cc(-c2ccccc2)sc1NC(=O)C(C)OC(=O)c1ccncc1 (stereo not given),0.66% (inactive)
21,C=CCSc1nc(C)cc(C(=O)OCC)c1C#N,-3.16% (inactive)
22,COc1ccccc1C(=O)O/N=C(\c1ccccc1)c1ccncc1,3.28% (inactive)
23,CCOc1cccc(/C=C/C(=O)O)c1,4.51% (inactive)

row,SMILES,inhibition
1,CCOC(=O)N/N=C/C=C/c1ccccc1,-6.43% (inactive)
2,Oc1csc(Cc2nc(-c3ccc(Br)cc3)cs2)n1,38.3% (inactive)
3,Cc1cccc(NC(=O)c2c(O)c3cccc4c3n(c2=O)CCC4)n1,-9.1% (inactive)
4,O=C(NCc1cccnc1)c1c(O)c2cccc3c2n(c1=O)CCC3,-3.06% (inactive)
5,O=C(Nc1ccccn1)c1c(O)c2cccc3c2n(c1=O)CCC3,-3.22% (inactive)
6,CNC(=O)c1c(O)c2cccc3c2n(c1=O)CC3,-2% (inactive)
7,CCNCCNC(=O)c1c(O)c2cccc3c2n(c1=O)CCC3,1.67% (inactive)
8,CCCCNC(=O)c1c(O)c2cccc3c2n(c1=O)CCC3,3.46% (inactive)
9,COc1ccc(-n2cnnc2SCC(=O)Nc2cccnc2Cl)cc1,2.1% (inactive)
10,O=C(Nc1nccs1)c1ccc(Cl)c(S(=O)(=O)N2CCOCC2)c1,-20.2% (inactive)
11,CC1C(c2ccccc2)=NNc2nc3c(c(=O)n(C)c(=O)n3C)n21 (stereo not given),-9.85% (inactive)
12,Cc1cccc2c1CC(C)(C)N=C2C1=C(O)CC(C)(C)CC1=O,2.19% (inactive)
13,CC(=O)Nc1ccc(NC(=O)CCc2nc3ccccc3c(=O)[nH]2)cc1,2.86% (inactive)
14,O=c1[nH]c(=O)n(CCc2ccccc2)c(O)c1C=NCc1ccc2c(c1)OCO2,-3.13% (inactive)
15,CCCCn1c(O)c(C(C)=NCc2ccc3c(c2)OCO3)c(=O)[nH]c1=O,10.3% (inactive)
16,O=C(/C=C/c1c[nH]c2ccccc12)c1c(O)n(CCc2ccccc2)c(=O)[nH]c1=O,22.5% (inactive)
17,Cn1c(N)c(C(=O)/C=C/c2ccccc2)c(=O)[nH]c1=O,-9.59% (inactive)
18,COc1cc(/C=C/C(=O)CC(=O)/C=C/c2ccc(O)c(OC)c2)ccc1O,7.76% (inactive)
19,COc1ccc(/C=C/C(=O)c2c(O)n(CCC3=CCCCC3)c(=O)[nH]c2=O)cc1OC,36.6% (inactive)
20,Cc1cc(C)c(C(=O)/C=C/c2ccc3c(c2)OCO3)c(=O)[nH]1,-2.72% (inactive)
21,CCCCn1c(O)c(C(CC)=NCc2ccc3c(c2)OCO3)c(=O)[nH]c1=O,-0.92% (inactive)
22,COc1ccc(CN(C)CC(=O)Nc2sc3c(c2C#N)CCC3)cc1OC,3.36% (inactive)
23,Cc1ccc(/C=N/NC(=O)CCCOc2ccc(Cl)cc2Cl)cc1[N+](=O)[O-],-5.05% (inactive)

# — PubChem BioAssay AID1626 (SRMLSC, 2009)
